PTHR1 agonist – activates the human parathyroid hormone receptor PTHR1; Q03431; HEK293 GP2 PTHR1 cells, GloSensor cAMP luminescence, 1 h; Potency, µM (highest dose often 115 µM), without a hit: top-dose activation, most hits filed as activators; hit rate 0.075% among 410,000; further: potency means the concentration at half of the fitted maximal effect; nearly all actives have a fitted effect of over 55% in size
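HEK-293-derived GP2 cells expressing PTHR1 and a GloSensor cAMP reporter, 3,000/well, plated overnight, given luciferin plus IBMX (each 0.5 mM as added) for 1 h at 37 °C, then compound for 1 h at 37 °C. Luminescence was read after 15 min at room temperature.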
DRD3 antagonist – blocks the human D3 dopamine receptor. P35462. D3R cells, DiscoveRx beta-arrestin luminescence, antagonist mode; stronger effect = lower value. max response, negative = inhibition, %. hit rate 2.5% among 360,000. AID 652054; in the data active means max response below about -50%; inconclusive means no clear call, values can overlap the other calls; further: on the % scale 0 is the no-effect control and ±100 the full control effect
Target sequence (P35462 whole entry, looked up): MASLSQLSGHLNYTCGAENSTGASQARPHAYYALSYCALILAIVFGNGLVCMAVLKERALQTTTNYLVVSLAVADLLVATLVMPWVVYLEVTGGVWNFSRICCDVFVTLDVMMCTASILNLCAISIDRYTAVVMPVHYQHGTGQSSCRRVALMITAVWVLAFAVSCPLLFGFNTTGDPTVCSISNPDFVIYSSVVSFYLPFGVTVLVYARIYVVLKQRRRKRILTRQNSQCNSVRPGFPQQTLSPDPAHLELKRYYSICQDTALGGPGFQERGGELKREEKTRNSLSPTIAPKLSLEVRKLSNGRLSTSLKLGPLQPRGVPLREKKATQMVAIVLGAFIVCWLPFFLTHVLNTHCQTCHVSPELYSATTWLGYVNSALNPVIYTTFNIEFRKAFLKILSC
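Cells plated overnight at 1500 cells/well, then exposed to library compounds with dopamine controls for 90 minutes at 37 degrees C. DiscoveRx reagent added for 30–60 minutes at room temperature; luminescence read, quantitative HTS format.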
Integrin act MD – activates integrin-mediated alleviation for muscular dystrophy; alpha7betagal myoblasts, beta-gal FDG fluorescence, 48 h; hit rate 0.064% among 350,000; Potency, µM (titrated, usually from 38.3 µM), without a hit: top-dose activation, hits mostly activators; AID 624291;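 further: potency means the concentration at half of the fitted maximal effect; 100% = response of the positive control SU9516; nearly all actives have a fitted effect of over 60% in size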
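Alpha7betagal+/- myoblasts (passage 13) were plated 16-24 hr, then exposed to compounds (1:260 dilution of DMSO stock) for 48 hours at 37C. After MPER lysis, β-galactosidase reporter activity was read as FDG fluorescence (ex 480/em 540) after 30 minutes.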
CBFb-RUNX1 inh – CBF-beta/RUNX1 interaction disruption; AlphaScreen CBFb-His/RUNX1-biotin binding, biochemical; Potency, µM (doses to about 59.8 µM), without a hit: at the top dose activity, negative = inhibition, actives largely listed as inhibitors; 230,000 tested, under 10 active; AID 1477; further: % of control where 0% means no effect
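Read-out: AlphaScreen. Format: His-CBF-beta with biotinylated RUNX1 (30 nM each) preincubated 20 min, compound 15 min, Ni-chelate plus streptavidin beads 90 min; room temperature throughout.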
DRD3 agonist – agonists of human D3 dopamine receptor; hit rate 0.58% among 410,000; max activation, %; D3R DiscoveRx beta-arrestin cells, luminescence, 90 min; AID 652048; in the data active means max activation above about 30%; further: 0% is about no effect
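Agonist-mode cell screen: cells plated at 1500/well and incubated overnight at 37 °C, then exposed to library compounds for 90 min at 37 °C. Detection reagent was added for 30–60 min at room temperature, and luminescence was read.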
MBNL1 CUG block – MBNL1-poly(CUG) RNA binding inhibition; Potency, µM (top dose mostly 57.5 µM), inactives show at the top dose activity change, negative = inhibition, actives largely listed as inhibitors; TR-FRET MBNL1-His/biotin-(CUG)12 binding, 665/545 ratio; hit rate 0.036% among 280,000; Q9NR56; active means well fitted inhibition curve with a large enough effect in the signal ratio, with a control signal flat, not every such curve was filed as active; inconclusive means small, poorly fitted or top-dose-only effect, or effect the other way, or a change in a side signal; inactive means no such curve, though single readings can be large or run the other way; the % refers to the signal ratio; further: potency means the concentration at half of the fitted maximal effect; on the % scale 0 is the no-effect control and ±100 the full control effect
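Ratiometric TR-FRET (665 over 545 nm, excitation 340 nm) tracks disruption of MBNL1-His/biotin-(CUG)12 complex after 60 min at room temperature, with compounds at 92 nM to 58 uM final.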
* hit, by the source's call; i = inactive; ? = inconclusive; . = not tested or not shown; ! = not confirmed by another sample; [ ] = remark or other dose. In the library only some 2.8% were active in any assay of this set; here they are far more common. Unless noted, the call rests on the fitted dose curve; in most records, active means well fitted curve in the direction sought with a large enough effect; inconclusive means small, poorly fitted or top-dose-only effect, or another doubt; inactive means no such curve, though single readings can be large; an effect the other way counts as inactive or inconclusive.

SMILES	PTHR1 agonist	DRD3 antagonist	Integrin act MD	CBFb-RUNX1 inh	DRD3 agonist	MBNL1 CUG block
O=C(O)c1cccc(N2C(=O)c3ccc(Oc4ccc(Cl)cc4)cc3C2=O)c1	-13.0%	-3.4	11.9%	6.2%	2.4	?
Cc1cc(C)cc(NC(=O)[C@H](NC(=O)[C@@H]2Cc3ccccc3CN2)c2ccccc2)c1	i	-107.6*	-34.6%	.	-25.1	1.8%
O=C1CCC(=O)N1CO	.	.	.	.	13.7	.
Cc1ccc(NC(=S)NNC(=S)Nc2cccc(C(F)(F)F)c2)cc1	-14.9%	-28.0	-40.6%	1.0%	0.8	-5.3%
Cc1c(/C=C(\C#N)C(=O)Nc2cccc(Cl)c2)c2ccccc2n1Cc1ccccc1Cl	-14.6%	.	.	.	-14.3	.
Cc1ccccc1C(=O)/C(C#N)=N/Nc1c(C)n(C)n(-c2ccccc2)c1=O	i	?	-7.7%	.	-14.9	26.2%
O=C(O)c1ccc(NS(=O)(=O)c2ccsc2C(=O)O)c(O)c1	.	.	.	9.6%	.	.
Cc1cccc(CSc2nc3ccncc3n2CC(=O)Nc2cc(C)cc(C)c2)c1	-16.0%	-54.6*	-6.6%	-4.0%[2.36 µM]	-11.1	101.5%
O=[N+]([O-])c1cc(S(=O)(=O)C(F)(F)F)ccc1N1CCN(c2ccccc2)CC1	-20.2%	-53.7*	10.2%	?	-20.3	.
C/C=C/c1ccc(OCCNCc2ccccc2)c(OC)c1	?	-77.0*	-21.9%	.	-19.2	3.8%
Clc1ccc(CNCCCSc2ncccn2)cc1Cl	-0.7%	-67.2*	-27.2%	.	0.7	-6.5%
CCn1cnc2c1c(=O)n(CC(=O)OC)c(=O)n2Cc1ccccc1	-4.5%	-7.9	6.9%	.	1.9	-8.7%
COc1ccc(C(=O)Oc2c(CN3CCOCC3)cc(Cl)c3cccnc23)cc1	i	-3.7	-61.8%	-19.0%	-13.7	13.3%
Cc1oc(-c2cccs2)nc1CN1CCC(CO)(CCOc2ccccc2)CC1	i	-89.0*	-32.8%	0.8%	-11.8	0.5%
CCc1nc2c(OCc3cc(Cl)cc(Cl)c3)cccn2c1N(C)C(=O)c1ccc(OC)cc1	-6.3%	-62.9*	.	.	-10.9	.
O=c1oc2cc(O)ccc2cc1S(=O)(=O)c1ccccc1	-15.4%	-6.8	?	.	34.7*	?
Cn1c2ccccc2c(=O)c2cc(C#Cc3ccc(N)cc3)ccc21	i	64.8	6.1%	.	59.0*	?
OC(CNC1CCCc2ccccc21)COc1c(Cl)cccc1Cl (stereo not drawn)	i	-78.3*	-30.4%	-3.0%	-23.6	-10.9%
O=C(Nc1noc2ccccc12)c1ccc(F)cc1	-28.5%	.	.	.	4.8	.
CC(C)CN1CCC(=O)N([C@H](COc2ccccc2)c2ccccc2)CC1	i	-69.9*	-2.8%	.	-60.2	-8.0%
O=C(Cc1ccccc1)N1CCc2ccccc21	-19.1%[57.5 µM]	13.2	7.2%	17.3%	-8.6	-6.6%
N=c1sccn1CC(=O)N1CCc2ccccc21	-17.8%[57.5 µM]	-65.2*	12.1%	3.4%	2.7	0.2%
Oc1c(Cl)cc(Cl)cc1C=Nc1ccc(Br)cc1	-16.2%[57.5 µM]	36.6	-31.4%	-4.5%	-16.4	-1.4%
O=C(Oc1c(CN2CCOCC2)cc(Cl)c2cccnc12)c1ccccc1Cl	i	-65.1*	-64.1%	-27.2%	-18.1	3.2%
O=C1C(Nc2ccccc2)=C(N2CCCCC2)C(=O)c2ccccc21	-10.4%[57.5 µM]	-60.1*	4.7%	-6.4%	-2.7	?
CSCCC(NC(=O)c1ccco1)C(=O)NCC1CCCO1 (stereo not drawn)	i	-4.1	-16.7%	.	-4.3	.
O=C(NC1CCCN(CCc2ccccc2)C1)c1c[nH]c2ccccc12 (stereo not drawn)	-22.5%	-20.0	-1.6%	.	-17.2	-1.3%
CCC(=NCc1ccco1)c1c(C(F)(F)F)[nH]n(-c2nc3ccccc3s2)c1=O	i	-12.0	-8.8%	-2.8%	-5.9	-3.8%
COc1ccc(Cc2nnc(NCCO)[nH]c2=O)cc1OC	i	-8.7	4.8%	.	-2.1	0.1%
O=C(Oc1c(CN2CCOCC2)cc(Cl)c2cccnc12)c1cccs1	i	-63.1*	-60.9%	?	-18.9	?

Bioassay records as filed in PubChem.
